Measurements reported in PubChem BioAssay (Tox21).
A number with no mark means an inactive call. Inconclusive results are not listed. A call without a number means that no potency is given here. The source made the active and inactive calls. Unless noted, calls come from the whole dose curve; as a rule, active = well fitted curve in the direction sought with a large enough effect in the repeat runs; inconclusive = weak or mixed curves; inactive = no such curve, though single readings can be large; an effect the other way counts as inactive or inconclusive.

Tests used:
[1] = A CellTox Green Cytotoxicity Assay to monitor cytotoxicity in HepG2 cells - 8 hour (AID 1224890); note: nearly all actives have a fitted effect of over 45% in size
In short: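 HepG2 cells, 600/well, preincubated 5 h with CellTox Green dye, then exposed to Tox21 compounds in DMSO at 37 C for up to 40 h. Dead-cell DNA fluorescence read at the indicated time point.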

[2] = qHTS assay to identify small molecule antagonists of the estrogen receptor alpha (ER-alpha) signaling pathway using the BG1 cell line in the presence of 0.1 nM 17-beta-estradiol - cell viability counter screen (AID 1259241); note: nearly all actives have a fitted effect of over 40% in size
In short: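 VM7Luc4E2, 4,000 cells/well, phenol red-free medium + 10% charcoal-stripped FBS; 24 hr plating; cpd + 0.1 nM E2 final, 22 hr 37C/5% CO2; CellTiter-Fluor 30 min, fluorescence.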

[3] = qHTS assay to identify small molecule antagonists of the androgen receptor (AR) signaling pathway using the MDA cell line in the presence of 0.5 nM R1881 - cell viability counter screen (AID 1259242); note: nearly all actives have a fitted effect of over 45% in size
In short: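 MDA-kb2 cells (MMTV-luciferase, AR/GR responsive) were treated with compounds plus 0.5 nM R1881 (final) for 16 hr at 37C, 0% CO2. Viability was then read in the same wells as live-cell protease fluorescence (CellTiter-Fluor, 30 min).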

[4] = molecular target: Androgen receptor (Homo sapiens) (UniProt P10275); assay: qHTS assay to identify small molecule antagonists of the androgen receptor (AR) signaling pathway using the MDA cell line in the presence of 0.5 nM R1881 (AID 1259243); note: nearly all actives have a fitted effect of over 50% in size
In short: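 MDA-kb2 cells (MMTV-luciferase, responsive to AR and GR) at 3,000/well, rested 5 h at 37C, 0% CO2, then given compounds plus 0.5 nM R1881 (final) for 16 hr. Luciferase read with ONE-Glo after 30 min at room temperature.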

[5] = molecular target: Estrogen receptor (Homo sapiens) (UniProt P03372); assay: qHTS assay to identify small molecule antagonists of the estrogen receptor alpha (ER-alpha) signaling pathway using the BG1 cell line in the presence of 0.1 nM 17-beta-estradiol (AID 1259244); note: nearly all actives have a fitted effect of over 50% in size
In short: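 VM7Luc4E2 cells (endogenous full-length ER-alpha, 4×ERE-luciferase), kept 5 days in phenol red-free, charcoal-stripped FBS medium; 4,000 cells/well. Compounds added with 0.1 nM (final) 17beta-estradiol, 22 hr at 37C; luminescence read with ONE-Glo after 30 min.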

[6] = qHTS assay to identify small molecule HDAC inhibitors (AID 1259364); note: top concentration of the series differs between compounds; nearly all actives have a fitted effect of over 45% in size
In short: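 Wild-type HCT-116 cells, plated overnight at 37 C, exposed to compounds 2 hr at 37 C; luminogenic HDAC-Glo substrate then added 30 min at room temperature. Luminescence reports relative endogenous class I/II HDAC activity.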

[7] = qHTS assay to identify small molecule agonists of the sonic hedgehog signaling (Shh) pathway - cell viability counter screen (AID 1259366); note: nearly all actives have a fitted effect of over 50% in size
In short: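 Cytotoxicity counter screen run in the same wells as the Shh reporter assay. NIH/3T3 cells carrying a Gli1 response element–driven luciferase were treated with DMSO-dissolved compounds for 24hr, and live-cell protease activity was measured with CellTiter-Fluor.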

[8] = qHTS assay to identify small molecule antagonists of the sonic hedgehog signaling (Shh) pathway - cell viability counter screen (AID 1259367); note: nearly all actives have a fitted effect of over 55% in size
In short: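 After a 4 hr settling period, 3T3 Gli1-Luc cells were treated with DMSO-dissolved chemicals and conditioned medium, kept 24 hr at 37C in 5% CO2, and assayed for viability by CellTiter-Fluor fluorescence following 1 hr reagent incubation.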

[9] = qHTS assay to identify small molecule agonists of the sonic hedgehog signaling (Shh) pathway (AID 1259368; calls by dose curve;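 note: NIH/3T3-derived 3T3Gli1-Luc cells carrying a stable Gli1-driven firefly luciferase reporter; series mostly up to about 92 µM; nearly all actives have a fitted effect of over 15% in size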)
In short: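 NIH/3T3-derived 3T3Gli1-Luc cells with stably integrated Gli1-driven firefly luciferase, 2,000 cells/well, compounds added after 4 hr. Incubated 24 hr at 37C, 5% CO2; luminescence read after 30 min with luciferase reagent at room temperature.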

[10] = qHTS assay to identify small molecule antagonists of the sonic hedgehog signaling (Shh) pathway (AID 1259369; calls by dose curve; note: nearly all actives have a fitted effect of over 45% in size; note: potency is the fitted concentration of half-maximal effect)
In short: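 NIH/3T3-derived Gli1-Luc reporter cells plated 4 h, dosed with compound, then stimulated with conditioned medium for 24 h at 37 C. Firefly luciferase luminescence read after 30 min with detection reagent at room temperature.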

[11] = molecular target: Estrogen receptor beta (Homo sapiens) (UniProt Q92731); assay: qHTS assay to identify small molecule agonists of the estrogen receptor beta (ER-beta) signaling pathway (AID 1259377; active = well fitted activation curve with a large enough effect in the signal ratio in the repeat runs, not every such curve was filed as active; the % refers to the signal ratio)
In short: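 HEK293T ER-beta-UAS-bla; 2% charcoal-stripped FBS; cells pre-incubated 6 hr, compound 16 hr, 37C/5% CO2; LiveBLAzer B/G FRET substrate 2 h RT; fluorescence intensity read.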

[12] = molecular target: Estrogen receptor beta (Homo sapiens) (UniProt Q92731); assay: qHTS assay to identify small molecule antagonists of the estrogen receptor beta (ER-beta) signaling pathway (AID 1259378; active = well fitted inhibition curve with a large enough effect in the signal ratio in the repeat runs, not every such curve was filed as active; the % refers to the signal ratio)
In short: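 ER-beta-UAS-bla HEK293T (GripTite) cells in 2% charcoal-stripped FBS medium were preincubated 6 hr at 37C, dosed with compound, then stimulated with 1 nM E2 (final) for 16 hr; beta-lactamase reporter read by B/G FRET fluorescence after 2 hr substrate loading.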

[13] = qHTS assay to identify small molecule agonists of the androgen receptor (AR) signaling pathway in the presence of an antagonist - cell viability counter screen (AID 1259379);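 note: MDA-kb2 human breast cancer cells carrying an MMTV luciferase reporter; series mostly up to about 92 µM; nearly all actives have a fitted effect of over 25% in size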
In short: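 MDA-kb2 cells (MMTV-luciferase, AR/GR), 3,000/well, 5 h attachment, then 3.0 µM nilutamide (final) and compounds at 15 concentrations. Viability by CellTiter-Fluor fluorescence after 16 h at 37 °C, 0% CO2, in the reporter wells.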

[14] = qHTS assay to identify small molecule agonists of the estrogen receptor beta (ER-beta) signaling pathway - cell viability counter screen (AID 1259380); note: nearly all actives have a fitted effect of over 30% in size
In short: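 ER-beta-UAS-bla HEK293T cells in medium with 2% charcoal-stripped FBS, pre-incubated 6 hr, then treated 16 hr at 37C. Cytotoxicity read in the same wells by CellTiter-Glo luminescence after 30 min at room temperature.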

[15] = molecular target: Androgen receptor (Homo sapiens) (UniProt P10275); assay: qHTS assay to identify small molecule agonists of the androgen receptor (AR) signaling pathway in the presence of an antagonist (AID 1259381; calls by dose curve; note: nearly all actives have a fitted effect of over 15% in size)
In short: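 MDA-kb2 cells carrying MMTV-luciferase (AR/GR responsive), 3,000 cells/well, co-treated with 3.0 uM nilutamide final. Compounds at 15 concentrations, 16 hr at 37C without CO2. Luciferase luminescence read after 30 min with ONE-Glo.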

[16] = qHTS assay to identify small molecule antagonists of the estrogen receptor beta (ER-beta) signaling pathway - cell viability counter screen (AID 1259382); note: series mostly up to about 92 µM; nearly all actives have a fitted effect of over 55% in size
In short: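 ER-beta-UAS-bla HEK293T cells in 2% charcoal-stripped FBS medium, treated with compound plus 1 nM 17-beta-estradiol for 16 h at 37C. Viability read by CellTiter-Glo luminescence after 30 min at room temperature in the same wells.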

[17] = molecular target: Estrogen receptor (Homo sapiens) (UniProt P03372); assay: qHTS assay to identify small molecule agonists of the estrogen receptor alpha (ER-alpha) signaling pathway in the presence of an antagonist (AID 1259383; calls by dose curve; note: top concentration of the series differs between compounds; nearly all actives have a fitted effect of over 15% in size)
In short: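 VM7Luc4E2 cells express endogenous full-length ER-alpha with an ERE-luciferase reporter and were hormone-deprived for 5 days. Compounds at 15 concentrations were added with 10.0nM ICI-182,780 for 22hr at 37C. Luminescence was read with ONE-Glo.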

[18] = qHTS assay to identify small molecule agonists or antagonists of the thyroid stimulating hormone receptor (TSHR) signaling pathway - wild type cell line counter screen (AID 1259384; calls by dose curve)
In short: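 Wild-type HEK293 cells were plated 18 h at 37 C/5% CO2, pin-dosed with compound plus Ro20-1724 medium, held 30 min at room temperature, then given cAMP-d2 and anti-cAMP-cryptate; fluorescence was read after 1 h. Fifteen concentrations, triplicate.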

[19] = qHTS assay to identify small molecule phospholipidosis (PLD) inducers (AID 1259344; active = well fitted curve in the direction sought with a large enough effect; an effect the other way counts as inactive or inconclusive)
In short: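 HepG2 cells grown on collagen I take up LipidTOX Red while exposed to compound for 24 h; after fixation they are imaged at 20x and pit metrics are extracted.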

[20] = qHTS assay to identify small molecule HDAC inhibitors - cell viability counter screen (AID 1259365); note: series mostly up to about 92 µM; nearly all actives have a fitted effect of over 50% in size
In short: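 Luminescence from CellTiter-Glo, developed 30min at room temperature, reports viability of wild-type HCT-116 cells treated 2hr with compounds at 37 C and 5% CO2 after overnight plating.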

Sequence of Estrogen receptor (Homo sapiens) (P03372 whole entry, looked up): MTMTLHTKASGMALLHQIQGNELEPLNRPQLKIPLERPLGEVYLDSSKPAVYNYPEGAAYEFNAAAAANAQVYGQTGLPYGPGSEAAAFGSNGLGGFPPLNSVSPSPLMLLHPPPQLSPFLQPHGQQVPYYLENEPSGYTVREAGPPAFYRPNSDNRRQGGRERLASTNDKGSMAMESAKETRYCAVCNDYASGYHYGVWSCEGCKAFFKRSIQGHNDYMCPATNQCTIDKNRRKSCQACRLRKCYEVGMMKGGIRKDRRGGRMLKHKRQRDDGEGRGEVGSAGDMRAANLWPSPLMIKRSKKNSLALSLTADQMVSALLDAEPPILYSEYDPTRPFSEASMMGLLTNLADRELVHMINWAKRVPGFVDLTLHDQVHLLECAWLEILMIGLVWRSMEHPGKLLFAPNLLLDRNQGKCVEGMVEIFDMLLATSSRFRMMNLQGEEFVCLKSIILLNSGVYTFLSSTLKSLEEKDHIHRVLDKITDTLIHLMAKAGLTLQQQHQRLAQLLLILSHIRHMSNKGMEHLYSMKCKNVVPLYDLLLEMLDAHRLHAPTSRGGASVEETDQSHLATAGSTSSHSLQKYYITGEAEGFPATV
Sequence of Estrogen receptor beta (Homo sapiens) (Q92731 whole entry, looked up): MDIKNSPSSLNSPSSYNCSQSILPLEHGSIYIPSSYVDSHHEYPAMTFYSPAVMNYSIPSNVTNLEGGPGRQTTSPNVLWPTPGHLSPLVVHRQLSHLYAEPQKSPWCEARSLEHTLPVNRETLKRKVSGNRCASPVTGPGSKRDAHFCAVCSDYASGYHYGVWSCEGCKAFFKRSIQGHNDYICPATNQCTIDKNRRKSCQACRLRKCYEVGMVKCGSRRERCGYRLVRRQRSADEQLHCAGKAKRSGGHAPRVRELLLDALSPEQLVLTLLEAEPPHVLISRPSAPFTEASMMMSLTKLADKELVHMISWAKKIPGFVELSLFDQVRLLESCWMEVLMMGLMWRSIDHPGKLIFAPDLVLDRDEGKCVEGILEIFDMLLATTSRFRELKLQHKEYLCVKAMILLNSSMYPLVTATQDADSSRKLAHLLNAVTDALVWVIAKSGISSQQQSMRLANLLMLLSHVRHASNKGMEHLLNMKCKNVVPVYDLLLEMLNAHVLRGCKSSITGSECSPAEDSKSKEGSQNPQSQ
Sequence of Androgen receptor (Homo sapiens) (P10275 whole entry, looked up): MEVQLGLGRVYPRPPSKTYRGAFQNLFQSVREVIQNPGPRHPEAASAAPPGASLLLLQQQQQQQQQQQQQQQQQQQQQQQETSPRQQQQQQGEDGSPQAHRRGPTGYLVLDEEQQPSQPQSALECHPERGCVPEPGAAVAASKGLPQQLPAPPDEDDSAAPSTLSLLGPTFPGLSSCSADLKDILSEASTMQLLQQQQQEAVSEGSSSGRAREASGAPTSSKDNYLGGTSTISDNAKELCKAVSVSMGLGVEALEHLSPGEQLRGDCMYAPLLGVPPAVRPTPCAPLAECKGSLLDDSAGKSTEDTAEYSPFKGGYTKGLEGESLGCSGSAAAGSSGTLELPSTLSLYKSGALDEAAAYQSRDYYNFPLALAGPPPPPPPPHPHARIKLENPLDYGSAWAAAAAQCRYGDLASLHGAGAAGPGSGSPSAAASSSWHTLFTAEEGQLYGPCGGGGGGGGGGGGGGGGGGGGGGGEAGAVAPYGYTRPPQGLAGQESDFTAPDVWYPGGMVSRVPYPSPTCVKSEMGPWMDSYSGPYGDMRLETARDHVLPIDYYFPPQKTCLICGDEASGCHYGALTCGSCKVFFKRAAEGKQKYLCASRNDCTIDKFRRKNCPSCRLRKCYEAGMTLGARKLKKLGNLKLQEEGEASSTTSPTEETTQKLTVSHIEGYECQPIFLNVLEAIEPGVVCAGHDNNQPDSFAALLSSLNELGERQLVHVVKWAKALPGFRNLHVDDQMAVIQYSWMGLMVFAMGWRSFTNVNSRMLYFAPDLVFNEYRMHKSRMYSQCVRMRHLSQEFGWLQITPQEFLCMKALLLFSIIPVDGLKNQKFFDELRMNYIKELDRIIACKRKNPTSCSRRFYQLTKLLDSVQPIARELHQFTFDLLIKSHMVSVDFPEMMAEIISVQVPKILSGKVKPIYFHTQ

## CC1=CCC2C(C1)C2(C)C (configuration not stated)
[1]
  Potency: inactive
[2]
  outcome: inactive
[3]
  outcome: inactive
[4]
  Potency: inactive
[5]
  outcome: inactive
[6]
  Potency: inactive
[7]
  Potency: inactive
[8]
  outcome: inactive
[9]
  Potency: inactive
[10]
  Potency: 17.2 µM (active)
[11]
  outcome: inactive
[12]
  Potency: inactive
[13]
  Potency: inactive
[14]
  Potency: inactive
[15]
  Potency: inactive
[16]
  Potency: inactive
[17]
  Potency: inactive
[18]
  outcome: inactive

## CCN(CC)S(=O)(=O)c1ccc(C(=O)O)cc1
[1]
  Potency: inactive
[2]
  outcome: inactive
[3]
  outcome: inactive
[5]
  outcome: inactive
[19]
  Potency: inactive
[6]
  Potency: inactive
[20]
  outcome: inactive
[7]
  Potency: inactive
[8]
  outcome: inactive
[9]
  Potency: inactive
[10]
  Potency: inactive
[11]
  outcome: inactive
[12]
  Potency: inactive
[13]
  Potency: inactive
[14]
  Potency: inactive
[16]
  Potency: inactive
[17]
  Potency: inactive
[18]
  outcome: inactive

## C1COCCO1
[1]
  Potency: inactive
[2]
  outcome: inactive
[3]
  outcome: inactive
[4]
  Potency: inactive
[5]
  outcome: inactive
[6]
  Potency: inactive
[20]
  outcome: inactive
[7]
  Potency: inactive
[8]
  outcome: inactive
[9]
  Potency: inactive
[10]
  Potency: inactive
[13]
  Potency: inactive
[14]
  Potency: inactive
[15]
  Potency: inactive
[16]
  Potency: inactive
[17]
  Potency: inactive

## C[N+](C)(C)CC[N+]1(C)Cc2c(Cl)c(Cl)c(Cl)c(Cl)c2C1
[1]
  Potency: inactive
[2]
  outcome: inactive
[3]
  outcome: inactive
[5]
  outcome: inactive
[19]
  Potency: inactive
[6]
  Potency: inactive
[20]
  outcome: inactive
[7]
  Potency: inactive
[8]
  outcome: inactive
[9]
  Potency: inactive
[10]
  Potency: inactive
[11]
  outcome: inactive
[12]
  Potency: inactive
[13]
  Potency: inactive
[14]
  Potency: inactive
[16]
  Potency: inactive
[17]
  Potency: inactive
[18]
  outcome: inactive

## Oc1cc(O)c2c(c1)O[C@H](c1ccc(O)c(O)c1)[C@H](O)C2
[1]
  Potency: inactive
[2]
  outcome: inactive
[3]
  outcome: inactive
[5]
  outcome: inactive
[19]
  Potency: inactive
[6]
  Potency: inactive
[20]
  outcome: inactive
[7]
  Potency: inactive
[8]
  outcome: inactive
[9]
  Potency: inactive
[10]
  Potency: inactive
[11]
  outcome: inactive
[12]
  Potency: inactive
[13]
  Potency: inactive
[14]
  Potency: inactive
[16]
  Potency: inactive
[17]
  Potency: inactive
[18]
  outcome: inactive

## O=C(CCOCCOCCOCCOCCC(=O)Nc1c(I)cc(I)c(C(=O)O)c1I)Nc1c(I)cc(I)c(C(=O)O)c1I
[1]
  Potency: inactive
[2]
  outcome: inactive
[3]
  outcome: inactive
[4]
  Potency: inactive
[5]
  outcome: inactive
[6]
  Potency: inactive
[20]
  outcome: inactive
[7]
  Potency: inactive
[8]
  outcome: inactive
[9]
  Potency: inactive
[10]
  Potency: inactive
[11]
  outcome: inactive
[12]
  Potency: inactive
[13]
  Potency: inactive
[14]
  Potency: inactive
[15]
  Potency: inactive
[16]
  Potency: inactive
[17]
  Potency: inactive
[18]
  outcome: inactive
